LmPK inhibitor – inhibitors of Leishmania mexicana pyruvate kinase | purified LmPK, Kinase-Glo ATP luminescence, 1 h | Potency, µM (top dose mostly 57.5 µM), without a hit: at the top dose activity change, negative = inhibition, usual class: inhibitors | 0.37% of 290,000 active | AID 1721; also: potency is read from the fitted curve at half-maximal effect
Target sequence (Q27686 whole entry, looked up): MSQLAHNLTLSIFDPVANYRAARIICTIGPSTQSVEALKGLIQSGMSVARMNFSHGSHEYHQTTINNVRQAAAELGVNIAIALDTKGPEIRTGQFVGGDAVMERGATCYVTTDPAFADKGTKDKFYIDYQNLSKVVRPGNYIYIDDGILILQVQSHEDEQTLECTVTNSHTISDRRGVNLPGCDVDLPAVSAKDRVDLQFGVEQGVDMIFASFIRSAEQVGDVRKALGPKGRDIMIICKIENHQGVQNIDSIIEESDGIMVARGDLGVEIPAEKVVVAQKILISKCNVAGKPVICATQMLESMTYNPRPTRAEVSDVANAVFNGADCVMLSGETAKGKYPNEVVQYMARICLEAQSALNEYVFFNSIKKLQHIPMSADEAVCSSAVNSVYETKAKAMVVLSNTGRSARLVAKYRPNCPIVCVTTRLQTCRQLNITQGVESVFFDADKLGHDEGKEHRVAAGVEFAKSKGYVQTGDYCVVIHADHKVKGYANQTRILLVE
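ATP generated from ADP (0.1 mM) and PEP (0.5 mM) by 0.1 nM LmPK over 1 h at room temperature (pH 7.2 imidazole buffer) was detected by coupled luciferase luminescence. Values were normalized to uninhibited and no-enzyme wells.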
HCMV inh – blocks human cytomegalovirus replication | HFF cells, HCMV-luciferase reporter, 72 h; active compounds read low | activity change, negative = inhibition, % at 57.5 µM | 4.5% of 410,000 active; in the data active = activity change below about -60%; inconclusive = no clear call, values can overlap the other calls; inactive = above about -39%
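Two compound doses tested in HFFs infected with HCMV-luciferase, MOI 1 PFU/cell, 72 h at 37C. Lysate luminescence read with OneGlo; data normalized against buffer-only and 10uM Salinomycin inhibitor controls.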
VACV mCherry inh – vaccinia inhibition (mCherry reporter) | Vaccinia virus mCherry reporter infection, fluorescence | Potency, µM (doses to about 36.5 µM), inactives show top-dose activity change, negative = inhibition, actives largely listed as inhibitors | 0.63% of 310,000 active | AID 720579; calls by dose curve; tested in A549 cells; also: potency is read from the fitted curve at half-maximal effect; nearly all actives have a fitted effect of over 35% in size
TbPYK inhibitor – T. brucei pyruvate kinase inhibition; TbPYK enzyme, Kinase-Glo Plus ATP luminescence, 45 min; Potency, µM (doses to about 76.8 µM), without a hit: at the highest dose activity, negative = inhibition, usual class: inhibitors; AID 624173; 0.12% of 410,000 active; Q57TT1; also: potency is read from the fitted curve at half-maximal effect; nearly all actives have a fitted effect of over 50% in size
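Readout: single end-point luminescence (Kinase-Glo Plus, 10 min). Reaction conditions were TbPYK/substrate plus 130 uM ADP, 45 min at RT, pH 7.2 TEA buffer. No-enzyme wells served as controls, and data were normalized before concentration-response fitting.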
Vaccinia Venus – inhibitors of vaccinia virus (Venus reporter) | Vaccinia virus Venus reporter expression, fluorescence | Potency, µM (titrated, usually from 36.5 µM), inactives show at the top dose activity change, negative = inhibition, hits mostly inhibitors | 0.46% of 330,000 active | AID 720580; calls by dose curve; tested in A549 cells; also: potency is read from the fitted curve at half-maximal effect; nearly all actives have a fitted effect of over 30% in size
* = called active by the depositor; i = inactive; u = inconclusive; x = no result given; [ ] = remark or other dose. Shown are actives, neighbours in structure and some others; about 5% of the full set was active somewhere. Unless noted, calls follow the shape of the dose curve; as a rule, active = well fitted curve in the direction sought with a large enough effect; inconclusive = small, poorly fitted or top-dose-only effect, or another doubt; inactive = no such curve, though single readings can be large; an effect the other way counts as inactive or inconclusive. % is scaled to controls: 0 for no effect and ±100 for the full control effect.

SMILES	LmPK inhibitor	HCMV inh	VACV mCherry inh	TbPYK inhibitor	Vaccinia Venus
N#Cc1cn(-c2ccccc2)nc1-c1cc2ccccc2oc1=O	-5%	57	i	-2%	-7%
CCOC(=O)C(CC)n1cnc2c(cnn2-c2ccc(Cl)cc2)c1=O (stereo unspecified)	3%	-24	-12%	2%	-10%
Cc1ccc(/C=N/NC(=O)CNC(=O)COc2ccc(Cl)cc2)o1	2%[11.5 µM]	-6	x	2%	x
O=C(OCC(O)C1OC(c2ccccc2)OC(COC(=O)c2ccccc2)C1O)c1ccccc1 (stereo unspecified)	x	u	9%	2%	2%
Cc1ccc(S(=O)(=O)Nc2ccc3c(c2)C(=O)N([C@H](C)CO)C[C@H](C)[C@@H](CN(C)C(=O)NC2CCCCC2)OCCCC[C@@H](C)O3)cc1	x	-63*	-26%	5%	u
Nc1cc(C2CCCC2)nn1-c1ccccc1	14µM*	-37	x	-9%	-17%
CCCCn1c(CCn2nc(C)c(Br)c2C)n[nH]c1=S	18µM*	48	x	u	x
CC(=O)c1c(-c2ccccc2)c2cc(Cl)ccc2[nH]c1=O	4%	-63*	u	-18%	u
O=C(O)CC1(CC(=O)Nc2cccc(C(=O)O)c2)CCCC1	7%	-102*	i	0%	-14%
COc1ccc(N2CCN(S(=O)(=O)c3c(C)noc3/C=C/N(C)C)CC2)cc1	4%	-10	x	-1%	x
O=C(C[C@H]1C[C@H](C(=O)N2CCCCC2)[C@@]2(CCc3ccccc3)c3[nH]c4ccc(Cl)cc4c3CCN2C1=O)NCCc1ccccn1	x	x	u	1%	13µM*
Nc1cccc(Nc2nc(OC(C(F)(F)F)C(F)(F)F)nc(OC(C(F)(F)F)C(F)(F)F)n2)c1	1%	-107*	-33%[1.46 µM]	-8%	28µM*
COc1ccc(N2C(=O)CC(NNc3nc4ccccc4s3)C2=O)cc1 (stereo unspecified)	-4%	29	-2%	1%	-8%
CC1C(C#N)=C(SCC(N)=O)NC2=C1C(=O)CC(C)(C)C2 (stereo unspecified)	-1%	u	-17%	-11%	-14%
CCOCCCNC(=O)C1CCN(S(=O)(=O)N2CCCC2)CC1	0%	10	x	3%	x
COC(=O)c1cc2occc2n1CC(=O)Nc1cccc(SC)c1	x	0	-12%	-2%	-9%
Cc1cccc(NC(=S)N(CCCN2CCOCC2)C(C)c2cc3ccccc3o2)c1 (stereo unspecified)	-8%	-8	x	-1%	x
CCN1CCN(c2ccc(S(=O)(=O)N3CCCCC3)cc2NC(=O)c2ccc([N+](=O)[O-])s2)CC1	x	-26	8.9µM*	-7%	10µM*
Cc1ccc(NC(=O)NCC2CCN(Cc3cccc(Cl)c3)CC2)c(Cl)c1	-2%	-66*	x	-8%	x
COc1ccc(NC(=O)C2CCCCN2N)cc1OCC(C)C (stereo unspecified)	-9%	99	-12%	23%	-15%
Cc1ccc(NC(=O)CNCc2ccccc2)c(Br)c1	8%	10	-14%	-24%	-8%
Cn1ccc2cc(-c3ccc4ncnc(NCc5cccs5)c4c3)ccc21	x	-72*	x	0%	x
CCC(=O)Oc1ccc(NC(=O)CSCc2ccccc2)cc1	-1%	-73*	x	6%	x
Cc1ccc(C)c(NC(=O)NCc2ccc3c(c2)CCN3C(=O)c2ccccc2)c1	x	11	-18%	0%	-8%
CC(C)CNc1ncnc2c1ncn2[C@H]1CN(Cc2cccc3ccccc23)C[C@@H](CO)O1	x	-70*	-25%	-1%	-18%
ON=C1c2cc(OCCN3CCCCC3)ccc2-c2ccc(OCCN3CCCCC3)cc21	-2%	x	u	-1%	8.9µM*
CCOc1cccc(/C=N/Nc2ccc(S(=O)(=O)N(CC)CC)cn2)c1O	-1%	-100*	u	10%	u
Cc1ccc(NC(=O)c2cc(=O)c3ccccc3o2)cc1S(=O)(=O)N1CCCCC1	3%	-69*	u	2%	-25%
O=C(Nc1nc(-c2ccccn2)cs1)c1ccccc1-n1cnnn1	-5%	-92*	1.3µM*	u	-25%
CC1Sc2ccc(S(=O)(=O)CCC(=O)NC3CCCCCC3)cc2NC1=O (stereo unspecified)	7%	-7	x	-2%	x

From PubChem BioAssay
